According to PubChem BioAssay (NCATS):
Values joined by “and” are separate entries in the source; they are usually repeats but may differ in a detail not shown here. Equal entries are not always repeated. Results filed as inconclusive are left out. A structure can be active in one record and inactive in another. Active and inactive are the calls of the source. Unless noted, calls come from the whole dose curve; as a rule, active = well fitted curve in the direction sought with a large enough effect; inconclusive = small, poorly fitted or top-dose-only effect, or another doubt; inactive = no such curve, though single readings can be large; an effect the other way counts as inactive or inconclusive.

Tests used:
[1] = biological target: Guanine nucleotide-binding protein G(i) subunit alpha-1 (Homo sapiens) (UniProt P63096); experiment: qHTS Assay for Inhibitors of RGS12 GoLoco Motif Activity (Green Fluorophore) (AID 879);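 note: 0% = labeled peptide with Gαi1 and full inhibition = labeled peptide alone without protein; negative values mean loss of peptide binding seen as reduced polarization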
Guanine nucleotide-binding protein G(i) subunit alpha-1 (Homo sapiens), sequence (P63096 whole entry, looked up): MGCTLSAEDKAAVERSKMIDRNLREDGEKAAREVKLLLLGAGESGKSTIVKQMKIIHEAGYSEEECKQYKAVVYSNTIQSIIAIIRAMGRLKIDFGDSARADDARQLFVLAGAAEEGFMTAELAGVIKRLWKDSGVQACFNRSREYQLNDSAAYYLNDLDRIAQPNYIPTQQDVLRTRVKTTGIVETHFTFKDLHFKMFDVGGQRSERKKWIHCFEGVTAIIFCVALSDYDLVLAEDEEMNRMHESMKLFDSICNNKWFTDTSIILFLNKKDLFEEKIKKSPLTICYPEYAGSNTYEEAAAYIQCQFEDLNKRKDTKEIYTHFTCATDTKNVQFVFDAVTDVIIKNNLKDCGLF
Method in brief: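 Fluorescence polarization assay: 50 nM Gαi1 with 10 nM FITC-labeled RGS12 GoLoco peptide in 10 mM Tris pH 7.5, 150 mM NaCl, 0.1 mM GDP, 0.05% NP40, 10 min at room temperature with compound.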

[2] = biological target: Cytochrome P450 2C9 (Homo sapiens) (UniProt P11712); experiment: qHTS Assay for Inhibitors and Substrates of Cytochrome P450 2C9 (AID 883); note: nearly all actives have a fitted effect of over 60% in size; note: potency is the fitted concentration of half-maximal effect
Cytochrome P450 2C9 (Homo sapiens), sequence (P11712 whole entry, looked up): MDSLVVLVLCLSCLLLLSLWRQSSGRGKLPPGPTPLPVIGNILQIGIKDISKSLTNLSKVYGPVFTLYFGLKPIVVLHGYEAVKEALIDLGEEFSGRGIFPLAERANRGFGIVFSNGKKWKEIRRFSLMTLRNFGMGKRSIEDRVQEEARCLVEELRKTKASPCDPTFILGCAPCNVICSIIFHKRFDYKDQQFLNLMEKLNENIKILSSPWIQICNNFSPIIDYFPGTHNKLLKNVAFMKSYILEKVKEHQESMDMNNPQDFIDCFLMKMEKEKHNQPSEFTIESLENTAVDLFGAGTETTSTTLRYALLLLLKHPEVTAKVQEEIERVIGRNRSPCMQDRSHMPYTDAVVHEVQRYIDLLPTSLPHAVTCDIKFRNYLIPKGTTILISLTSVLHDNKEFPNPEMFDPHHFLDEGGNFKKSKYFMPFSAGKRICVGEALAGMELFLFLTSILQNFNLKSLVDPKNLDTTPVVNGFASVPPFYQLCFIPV
Method in brief: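 A luminogenic readout tracked human CYP2C9 (10nM) converting deoxyluciferin (100uM, at KM) in 25mM KPO4 during 60 min at 37C with regenerated NADPH. Values normalized to 57uM sulphaphenazole as complete inhibition.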

[3] = biological target: Cytochrome P450 3A4 (Homo sapiens) (UniProt P08684); experiment: qHTS Assay for Inhibitors and Substrates of Cytochrome P450 3A4 (AID 884); note: nearly all actives have a fitted effect of over 50% in size; note: potency is the fitted concentration of half-maximal effect
Cytochrome P450 3A4 (Homo sapiens), sequence (P08684 whole entry, looked up): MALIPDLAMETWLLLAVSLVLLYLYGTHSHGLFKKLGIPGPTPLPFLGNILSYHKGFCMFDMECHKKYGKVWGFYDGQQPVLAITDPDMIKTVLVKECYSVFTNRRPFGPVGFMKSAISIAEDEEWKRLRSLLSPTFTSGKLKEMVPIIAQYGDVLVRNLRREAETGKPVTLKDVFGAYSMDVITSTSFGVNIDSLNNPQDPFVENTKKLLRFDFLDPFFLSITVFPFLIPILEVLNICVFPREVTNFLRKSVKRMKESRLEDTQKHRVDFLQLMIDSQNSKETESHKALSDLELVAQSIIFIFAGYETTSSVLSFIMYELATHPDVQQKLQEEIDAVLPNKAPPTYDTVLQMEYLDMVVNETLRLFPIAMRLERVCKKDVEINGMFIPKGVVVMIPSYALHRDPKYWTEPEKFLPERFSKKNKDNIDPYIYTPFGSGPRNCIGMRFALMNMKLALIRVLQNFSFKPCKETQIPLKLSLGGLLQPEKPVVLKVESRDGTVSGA
Method in brief: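 20 nM human CYP3A4 with 25 uM Luciferin-PPXE (at KM) in 200 mM KPO4, preincubated 10 min with compound; NADPH regeneration started a 60 min RT reaction. Luciferin detected by luminescence, normalized to 57 uM ketoconazole as full inhibition.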

[4] = biological target: Cytochrome P450 3A4 (Homo sapiens) (UniProt P08684); experiment: qHTS Assay for Activators of Cytochrome P450 3A4 (AID 885); note: nearly all actives have a fitted effect of over 65% in size; note: potency is the fitted concentration of half-maximal effect
Method in brief: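 Steps: enzyme/substrate mix dispensed; compound added, 10 min RT; NADPH regeneration solution added, 60 min RT; luciferin detection buffer stops reaction; 20 min later luminescence measured.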

[5] = Confirmation and Secondary Assay for Modulators of Hemoglobin Beta Chain Splicing at IVS2 654 locus (AID 910);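 note: per-well total GFP intensity by laser scanning cytometry after 2-day treatment; % of control where 0% means no effect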
Method in brief: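 HeLa cells stably carrying EGFP interrupted by mutant beta-globin IVS2-654 intron (CMV-driven) were treated with compound for 2 days at 37C; corrected splicing was scored as total peak GFP intensity per well (488 nm excitation, 500-520 nm emission).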

[6] = Confirmation and Secondary Assay for Modulators of Hemoglobin Beta Chain Splicing at IVS2 705 locus (AID 930);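 note: HeLa cells stably expressing the EGFP-705 splicing reporter; GFP fluorescence per well restored by corrected splicing of the IVS2-705 intron in EGFP; % of control where 0% means no effect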
Method in brief: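 Secondary splice-site specificity test uses HeLa expressing CMV-driven EGFP interrupted by IVS2-705; cells were treated 2 days at 37C with 500 nM antisense PNA as positive control.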

[7] = biological target: Muscarinic acetylcholine receptor M1 (Rattus norvegicus) (UniProt P08482); experiment: qHTS Assay for Antagonists of Acetylcholine Muscarinic M1 Receptor: Kinetic Measurement of Intracellular Calcium Response (AID 943); note: nearly all actives have a fitted effect of over 75% in size; note: potency is the fitted concentration of half-maximal effect
Muscarinic acetylcholine receptor M1 (Rattus norvegicus), sequence (P08482 whole entry, looked up): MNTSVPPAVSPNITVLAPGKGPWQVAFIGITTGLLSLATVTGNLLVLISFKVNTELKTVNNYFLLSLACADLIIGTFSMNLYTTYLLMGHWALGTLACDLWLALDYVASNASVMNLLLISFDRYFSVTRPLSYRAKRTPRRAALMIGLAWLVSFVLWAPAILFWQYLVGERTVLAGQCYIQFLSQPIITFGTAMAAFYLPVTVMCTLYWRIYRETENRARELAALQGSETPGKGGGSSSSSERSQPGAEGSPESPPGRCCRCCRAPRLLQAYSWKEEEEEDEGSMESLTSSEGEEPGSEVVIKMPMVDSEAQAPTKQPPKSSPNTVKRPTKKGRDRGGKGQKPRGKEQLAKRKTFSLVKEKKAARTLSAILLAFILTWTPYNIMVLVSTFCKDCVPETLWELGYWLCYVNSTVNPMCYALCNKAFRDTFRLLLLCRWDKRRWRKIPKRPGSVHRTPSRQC
Method in brief: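 CHO cells expressing rat M1 receptor, Fluo-4 loaded, preincubated 10 min with compound, then stimulated with EC80 carbachol (100 nM final). Kinetic calcium fluorescence over 4 min; response taken as peak over basal signal.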

[8] = biological target: Muscarinic acetylcholine receptor M1 (Rattus norvegicus) (UniProt P08482); experiment: qHTS Assay for Antagonists of Acetylcholine Muscarinic M1 Receptor: Measurement of IP-One Response (AID 944); note: nearly all actives have a fitted effect of over 75% in size; note: potency is the fitted concentration of half-maximal effect
Method in brief: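 CHO cells stably expressing rat M1, pretreated 10 min with compound, then stimulated 30 min with carbachol at EC80 (200 nM) in LiCl-containing buffer pH 7.4; IP1 accumulation read by HTRF competition (665/620 nm).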

[9] = biological target: Pyruvate kinase (Leishmania mexicana) (UniProt Q27686); experiment: qHTS Validation Assay for Inhibitors of Leishmania Mexicana Pyruvate Kinase (AID 945); note: potency is the fitted concentration of half-maximal effect
Pyruvate kinase (Leishmania mexicana), sequence (Q27686 2-499 E452W): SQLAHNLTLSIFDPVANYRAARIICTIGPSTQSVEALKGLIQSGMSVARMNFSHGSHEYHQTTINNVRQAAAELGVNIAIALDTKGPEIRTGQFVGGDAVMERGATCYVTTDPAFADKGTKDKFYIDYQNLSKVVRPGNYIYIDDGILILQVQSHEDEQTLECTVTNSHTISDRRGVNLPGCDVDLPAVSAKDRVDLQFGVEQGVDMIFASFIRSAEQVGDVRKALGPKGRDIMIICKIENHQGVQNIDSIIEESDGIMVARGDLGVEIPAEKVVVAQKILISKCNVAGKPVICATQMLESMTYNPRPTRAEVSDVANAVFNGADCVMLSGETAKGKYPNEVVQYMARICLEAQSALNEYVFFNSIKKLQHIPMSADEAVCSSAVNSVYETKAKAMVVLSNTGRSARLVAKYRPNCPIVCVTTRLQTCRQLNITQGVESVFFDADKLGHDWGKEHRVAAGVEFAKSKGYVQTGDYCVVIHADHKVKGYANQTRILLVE
Method in brief: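 Read-out: luminescence from PKLight stop/detection reagent, data normalized to DMSO. Reaction: 0.2 nM E451W LmPYK, 0.5 mM PEP, 0.1 mM ADP, pH 7.2, 1 h room temperature.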

[10] = Cellular Toxicity (caspase-3) Hek293 (AID 664); details: HEK293 caspase-3 activation, DMSO = 0%, 100 µM tamoxifen = 100%; at 92.2 µM (top of the series);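 note: cells exposed to compound for 16 h at 37 °C before readout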
Method in brief: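 HEK293 cells in complete medium treated 16 h at 37 °C, then Caspase-Glo 3/7 luminescence read after 20 min at room temperature. Normalized to DMSO and 100 uM tamoxifen; AC50 from Hill fit of concentration-response.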

[11] = Cell Viability - LYMP2-001 (AID 921); note: nearly all actives have a fitted effect of over 70% in size; note: potency is the fitted concentration of half-maximal effect
Method in brief: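 CellTiter-Glo luminescence (intracellular ATP) after 24 hr compound exposure at 37 C, 2500 lymphoblastoid cells/well in complete medium. AC50 fitted with standard Hill equation; tetraoctylammonium bromide positive control.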

[12] = Cellular Toxicity (caspase-3) N2a (AID 665); details: Potency: caspase-3 activation;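 note: compound exposure lasted 16 h at 37 °C before readout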
Method in brief: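 Mouse N2a neuroblastoma cells, 1500 per well, treated 16 h at 37 °C in complete medium; caspase-3/7 activity by Caspase-Glo luminescence after 1 h. Normalized to DMSO and 10 uM staurosporine; AC50 from Hill fits.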

[13] = Cellular Toxicity (caspase-3) NIH 3T3 (AID 666);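 note: 0% = DMSO basal and 100% = 100 µM tamoxifen stimulation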
Method in brief: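 Mouse NIH 3T3 fibroblasts (1000/well) treated 16 h at 37 C; caspase-3/7 activity measured by Caspase-Glo 3/7 luminescence after 20 min. Normalized to DMSO and 100 uM tamoxifen; AC50 from Hill fits.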

[14] = Cellular Toxicity (caspase-3) Renal Proximal Tubule (AID 667); details: Potency: caspase-3 activation;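 note: cells exposed to compound for 16 hours at 37 °C before detection; 0% = DMSO basal and 100% = 10 µM staurosporine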
Method in brief: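 Luminescent caspase 3/7 signal from peptide-aminoluciferin cleavage measures apoptosis in freshly isolated rat kidney proximal tubule cells after 16 h compound exposure. Concentration-response data are normalized to DMSO and 10 uM staurosporine, and AC50 values come from Hill equation fits.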

[15] = qHTS Assay for Identification of Small Molecule Antagonists for NFkB Signaling Pathway (AID 895; active = well fitted inhibition curve with a large enough effect in the signal ratio, with a control signal flat, not every such curve was filed as active; the % refers to the signal ratio; note: % is set by controls: 0 for no effect and ±100 for the full control effect)
Method in brief: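 NFkB-bla ME-180 cervical carcinoma cells with beta-lactamase reporter under NFkB response element; compounds added, then TNF alpha at 10 pM final (EC50), 5 h at 37 C. LiveBLAzer substrate 2 h, room temperature; emission 460/530 nm at 405 nm excitation.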

[16] = biological target: Cytochrome P450 2D6 (Homo sapiens) (UniProt P10635); experiment: qHTS Assay for Inhibitors and Substrates of Cytochrome P450 2D6 (AID 891); note: nearly all actives have a fitted effect of over 60% in size; note: potency is the fitted concentration of half-maximal effect
Cytochrome P450 2D6 (Homo sapiens), sequence (P10635 whole entry, looked up): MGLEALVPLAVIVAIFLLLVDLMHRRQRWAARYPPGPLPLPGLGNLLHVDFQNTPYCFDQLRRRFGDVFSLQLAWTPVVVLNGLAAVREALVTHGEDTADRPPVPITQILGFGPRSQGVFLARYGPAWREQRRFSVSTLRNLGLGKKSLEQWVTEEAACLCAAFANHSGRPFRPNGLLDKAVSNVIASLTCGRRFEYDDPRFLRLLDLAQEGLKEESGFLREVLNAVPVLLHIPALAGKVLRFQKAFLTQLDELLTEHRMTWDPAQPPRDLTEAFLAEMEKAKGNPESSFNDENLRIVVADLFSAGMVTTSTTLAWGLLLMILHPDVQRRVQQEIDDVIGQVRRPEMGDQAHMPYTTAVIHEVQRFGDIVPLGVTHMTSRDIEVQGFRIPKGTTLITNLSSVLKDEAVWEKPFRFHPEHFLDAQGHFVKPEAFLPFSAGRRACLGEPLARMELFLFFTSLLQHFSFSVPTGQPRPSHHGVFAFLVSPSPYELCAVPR
Method in brief: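 Human CYP2D6 (5 nM) with 30 uM Luciferin-ME EGE (at Km) in 100 mM KPO4, compound preincubated 10 min, then NADPH regeneration system for 60 min at room temperature. Luciferin read by luminescence; normalized to 1.43 uM quinidine.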

[17] = qHTS Assay for Identification of Small Molecule Agonists for Thrombopoietin (TPO) Signaling Pathway (AID 917); note: potency is the fitted concentration of half-maximal effect
Method in brief: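 Activators of TPO signaling were sought in murine Ba/F3 cells transfected with the human receptor, using a luciferase gene driven by the Glycoprotein IIb promoter; 24-hr compound exposure at 37 C alongside 26 pM TPO, in IL-3-free medium.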

[18] = qHTS Assay for Identification of Small Molecule Antagonists for Thrombopoietin (TPO) Signaling Pathway (AID 918); details: TPO-dependent cell signaling reporter, antagonist mode; note: potency is the fitted concentration of half-maximal effect; nearly all actives have a fitted effect of over 60% in size
Method in brief: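 Murine Ba/F3 cells expressing human TPO receptor and a Glycoprotein IIb promoter-luciferase reporter, IL-3-starved overnight, treated with compound plus TPO at EC50 (26 pM final). After 24 h at 37 C, luminescence read to detect inhibitors.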

[19] = qHTS Assay for Identification of Small Molecule Agonists for Hypoxia Response Element Signaling Pathway (AID 914; active = well fitted activation curve with a large enough effect in the signal ratio, with a control signal flat, not every such curve was filed as active; the % refers to the signal ratio; note: % of control where 0% means no effect); details: ME-180 (cervical carcinoma) HRE-bla reporter, beta-lactamase ratio, CoCl2, 17 h; stronger effect = higher value
Method in brief: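 qHTS titration; ME-180 HRE-bla cells; EC50 CoCl2 co-treatment, 17 h at 37 degrees Celsius; CCF4 dye, ex 405nm, em 460nm and 530nm; %Activity from ratio; AC50.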

N.N.O=C(O)C1(C(=O)O)CCC1.[Pt]
active: Potency [2] 3.98 µM
inactive: outcome [1] | Potency [3] | Potency [4] | outcome [5] | outcome [6] | Potency [7] | Potency [8] | Potency [9]

COc1cc(/C=C/C(=O)CC(=O)/C=C/c2ccc(O)c(OC)c2)ccc1O
inactive: caspase-3 activation [10] 27.4% | Potency [4]
active: Potency [3] 12.6 µM | Potency [11] 20 µM

Nc1nc2ccc([N+](=O)[O-])cc2s1
inactive: caspase-3 activation [10] -4.39% | Potency [12] | Potency [13] | Potency [14] | Potency [11]

COC(=O)c1c(C)[nH]c(C)c1C(=O)c1ccccc1Cc1ccccc1
active: Potency [2] 2.51 µM | Potency [3] 0.501 µM
inactive: outcome [1] | Potency [4] | Potency [8] | Potency [9]

c1ccc2sc(SSc3nc4ccccc4s3)nc2c1
inactive: caspase-3 activation [10] 2.01% | Potency [12] | Potency [13] | Potency [14] | Potency [3] | Potency [11]

NC(N)=NC(=O)c1nc(Cl)c(N2CCCCCC2)nc1N
inactive: outcome [1] | Potency [3] | Potency [15] | outcome [5] | outcome [6] | Potency [8]

NCCCCC(=O)O
inactive: outcome [1] | Potency [3] | Potency [16] | outcome [5] | outcome [6] | Potency [7] | Potency [8] | Potency [9]

Cc1cc(NC(=O)Nc2ccc3c(ccn3C)c2)sn1
inactive: outcome [1] | Potency [4] | Potency [15] | Potency [7]

Oc1cc2c(cc1O)CN(C(=S)NCCc1ccc(Cl)cc1)CCC2
inactive: outcome [1] | Potency [4] | Potency [7] | Potency [8] | Potency [9]
active: Potency [3] 3.16 µM

COc1ccccc1N1CCN(CCCCNS(=O)(=O)c2cccc3c(N(C)C)cccc23)CC1
active: Potency [3] 2.51 µM | Potency [7] 11.2 µM
inactive: outcome [1] | Potency [4] | Potency [9]

C=C[C@H]1CN2CC[C@@H]1C[C@@H]2[C@@H](O)c1ccnc2ccc(OC)cc12
inactive: outcome [1] | outcome [2] | Potency [15] | Potency [8] | Potency [9]

CCCN(CC1CC1)c1nc(C)nc(Nc2c(Cl)cc(Cl)cc2Cl)c1Cl
inactive and 1.58 µM (active): Potency [16]
inactive: outcome [1] | Potency [4] | Potency [7] | Potency [8] | Potency [9]

O=C(O)[C@@H]1C[C@@H](C(=O)O)N1
inactive: outcome [1] | Potency [3] | Potency [15] | Potency [17] | Potency [7] | Potency [8] | Potency [9]

Brc1c(Br)c(Br)c2n[nH]nc2c1Br
inactive: outcome [1] | Potency [4] | Potency [7] | Potency [8] | Potency [9]
active: Potency [3] 2.51 µM

CN=c1nc(-c2ccccc2)n(-c2ccccc2)s1
active: Potency [2] 2 µM | Potency [18] 2.51 µM | Potency [8] 12.6 µM | Potency [9] 5.01 µM
inactive: outcome [1] | Potency [4] | Potency [15]

Fc1ccc(C(OCCCc2cnc[nH]2)c2ccc(F)cc2)cc1
inactive: outcome [1] | Potency [4] | Potency [9]
active: Potency [3] 0.794 µM | Potency [16] 631 nM | Potency [7] 5.01 µM | Potency [8] 7.94 µM

CCCn1c(=O)c2[nH]c(-c3ccc(OCC(=O)NCCN)cc3)nc2n(CCC)c1=O
inactive: outcome [1] | Potency [4] | Potency [9]
active: Potency [3] 2.51 µM

O=c1[nH]c2ccccc2n1CCCN1CCN(C(c2ccccc2)c2ccccc2)CC1
active: Potency [4] 15.8 µM | Potency [16] 794 nM | Potency [7] 5.01 µM | Potency [8] 15.8 µM
inactive: outcome [1] | Potency [3] | Potency [9]

O=C(Nc1ccccc1)c1cc([N+](=O)[O-])ccc1Cl
inactive: outcome [1] | Potency [4] | Potency [16] | Potency [8]
inactive and 6.31 µM (active): Potency [2]

NCCSSCCN
inactive: outcome [1] | Potency [3] | Potency [15] | outcome [5] | outcome [6] | Potency [8] | Potency [9]

N#C/C(=C\c1ccc(O)c(O)c1)C(=O)c1ccc(O)c(O)c1
inactive: outcome [1] | Potency [4] | Potency [15] | Potency [7] | Potency [9]

COc1cccc(C(=O)NCCN2CCN(c3ccc(Cl)cc3)CC2)c1
inactive: outcome [1] | Potency [4] | Potency [15] | Potency [17] | Potency [9]

CNCC[C@H](Oc1ccc(C(F)(F)F)cc1)c1ccccc1
inactive: outcome [1] | outcome [2] | Potency [9]

N#C/C(=C\c1c[nH]c2ccccc12)C(=O)c1ccc(O)c(O)c1
inactive: outcome [1] | Potency [4] | Potency [7] | Potency [8] | Potency [9]
active: Potency [3] 7.94 µM

O=C(c1cc(O)c(O)c([N+](=O)[O-])c1)c1ccccc1F
inactive: outcome [1] | Potency [4] | Potency [7] | Potency [8] | Potency [9]
active: Potency [2] 1.26 µM

O=C(Nc1cccc(C(=O)Nc2ccc(S(=O)(=O)O)c3cc(S(=O)(=O)O)cc(S(=O)(=O)O)c23)c1)Nc1cccc(C(=O)Nc2ccc(S(=O)(=O)O)c3cc(S(=O)(=O)O)cc(S(=O)(=O)O)c23)c1
inactive: outcome [1] | Potency [4] | activation [19] -24.7% | Potency [7] | Potency [9]

CN1CCc2cc(NC(=O)Nc3cccnc3)ccc21
active: Potency [17] 1.58 µM | Potency [9] 20 µM
inactive: outcome [1] | Potency [4] | Potency [7]

CCCCN1CCC(n2c(=O)[nH]c3ccccc32)CC1
active: Potency [16] 3160 nM
inactive: outcome [1] | Potency [2] | Potency [15] | Potency [7] | Potency [9]

Cc1ccc(O)c(N=Nc2ccccc2)n1
active: Potency [9] 6.31 µM
inactive: outcome [1] | Potency [4] | Potency [8]
12.6 µM (active) and inactive: Potency [2]
3.98 µM (active) and inactive: Potency [16]

C[C@@H](NC(=O)/C(C#N)=C/c1ccc(O)c(O)c1)c1ccccc1
inactive: outcome [1] | Potency [2] | Potency [4] | Potency [7] | Potency [8] | Potency [9]
